# Measured values: PubChem BioAssay AID1159580 (chemical genetic matrix, 2015)
# Screen size: about 5,500 compounds; about 2,000 (36%) were called active. Roughly 18% stayed inconclusive and do not appear here. The list shows a part of the results. Unmarked numbers belong to inactive results. No stated cut-off is given here; in the data, active means normalized growth mostly below about 0.91 (no sharp cut-off); inconclusive means no clear call, values can overlap the other calls; inactive means mostly above about 0.92.
# Assay: chemical genetic growth profiling, strain panel (AID 1159580);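 further: tested at 20 µM; growth read once vehicle control cultures reached saturation at 30 °C; 1 = growth at the plate median or of vehicle wells; lower values mean less growth of the strain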
# Details: growth OD
# [1] = S. cerevisiae deletion strains, locus YDL101C, strain DUN1, hits give low values
# [2] = S. cerevisiae deletion strains, locus YHR030C, strain SLT2, hits give low values
smiles,measurement,setting,value
Cc1ccccc1C(=O)Oc1ccc(C(F)(F)F)cc1[N+](=O)[O-],normalized growth,"S. cerevisiae deletion strains, locus YAR019C, strain CDC15, hits give low values",0.961
same,normalized growth,"S. cerevisiae deletion strains, locus YBL105C, strain PKC1, hits give low values",0.969
same,normalized growth,"S. cerevisiae deletion strains, locus YBR135W, strain CKS1, hits give low values",0.964
same,normalized growth,"S. cerevisiae deletion strains, locus YBR136W, strain MEC1, hits give low values",0.962
same,normalized growth,"S. cerevisiae deletion strains, locus YBR160W, strain CDC28, hits give low values",0.966
same,normalized growth,"S. cerevisiae deletion strains, locus YDL017W, strain CDC7, hits give low values",0.975
same,normalized growth,"S. cerevisiae deletion strains, locus YDL028C, strain MPS1, hits give low values",0.947
same,normalized growth,[1],0.979
same,normalized growth,"S. cerevisiae deletion strains, locus YDL108W, strain KIN28, hits give low values",0.964
same,normalized growth,"S. cerevisiae deletion strains, locus YDL132W, strain cdc53, hits give low values",0.964
same,normalized growth,"S. cerevisiae deletion strains, locus YDL214C, strain PRR2, hits give low values",0.864
same,normalized growth,"S. cerevisiae deletion strains, locus YDR052C, strain DBF4, hits give low values",0.969
same,normalized growth,"S. cerevisiae deletion strains, locus YDR054C, strain cdc34, hits give low values",0.965
same,normalized growth,"S. cerevisiae deletion strains, locus YDR226W, strain ADK1, hits give low values",0.982
same,normalized growth,"S. cerevisiae deletion strains, locus YDR477W, strain SNF1, hits give low values",0.937
same,normalized growth,"S. cerevisiae deletion strains, locus YER123W, strain YCK3, hits give low values",0.883
same,normalized growth,"S. cerevisiae deletion strains, locus YER133W, strain GLC7, hits give low values",0.941
same,normalized growth,"S. cerevisiae deletion strains, locus YFL009W, strain cdc4, hits give low values",0.96
same,normalized growth,"S. cerevisiae deletion strains, locus YFL029C, strain CAK1, hits give low values",0.965
same,normalized growth,"S. cerevisiae deletion strains, locus YFR003C, strain YPI1, hits give low values",0.972
same,normalized growth,"S. cerevisiae deletion strains, locus YFR019W, strain FAB1, hits give low values",0.979
same,normalized growth,"S. cerevisiae deletion strains, locus YFR028C, strain CDC14, hits give low values",0.963
same,normalized growth,"S. cerevisiae deletion strains, locus YGR040W, strain KSS1, hits give low values",0.934
same,normalized growth,"S. cerevisiae deletion strains, locus YGR052W, strain FMP48, hits give low values",0.894
same,normalized growth,"S. cerevisiae deletion strains, locus YGR092W, strain DBF2, hits give low values",0.807
same,normalized growth,[2],0.769 (active)
same,normalized growth,"S. cerevisiae deletion strains, locus YHR079C, strain IRE1, hits give low values",0.836
same,normalized growth,"S. cerevisiae deletion strains, locus YHR082C, strain KSP1, hits give low values",0.951
same,normalized growth,"S. cerevisiae deletion strains, locus YHR205W, strain SCH9, hits give low values",0.79
same,normalized growth,"S. cerevisiae deletion strains, locus YIL147C, strain SLN1, hits give low values",0.97
same,normalized growth,"S. cerevisiae deletion strains, locus YJL095W, strain BCK1, hits give low values",0.831
same,normalized growth,"S. cerevisiae deletion strains, locus YJL128C, strain PBS2, hits give low values",0.868
same,normalized growth,"S. cerevisiae deletion strains, locus YJL157C, strain FAR1, hits give low values",0.899
same,normalized growth,"S. cerevisiae deletion strains, locus YJR016C, strain ILV3, hits give low values",0.968
same,normalized growth,"S. cerevisiae deletion strains, locus YJR066W, strain TOR1 (second series), hits give low values",0.891
same,normalized growth,"S. cerevisiae deletion strains, locus YJR066W, strain TOR1, hits give low values",0.948
same,normalized growth,"S. cerevisiae deletion strains, locus YKL048C, strain ELM1, hits give low values",0.925
same,normalized growth,"S. cerevisiae deletion strains, locus YKL067W, strain YNK1, hits give low values",0.879
same,normalized growth,"S. cerevisiae deletion strains, locus YKL101W, strain HSL1, hits give low values",0.874
same,normalized growth,"S. cerevisiae deletion strains, locus YKL193C, strain SDS22, hits give low values",0.971
same,normalized growth,"S. cerevisiae deletion strains, locus YKL203C, strain TOR2, hits give low values",0.956
same,normalized growth,"S. cerevisiae deletion strains, locus YLR113W, strain HOG1, hits give low values",0.614 (active)
same,normalized growth,"S. cerevisiae deletion strains, locus YLR133W, strain CKI1, hits give low values",0.909
same,normalized growth,"S. cerevisiae deletion strains, locus YLR403W, strain SFP1, hits give low values",0.908
same,normalized growth,"S. cerevisiae deletion strains, locus YML070W, strain DAK1, hits give low values",0.891
same,normalized growth,"S. cerevisiae deletion strains, locus YMR001C, strain CDC5, hits give low values",0.969
same,normalized growth,"S. cerevisiae deletion strains, locus YMR205C, strain PFK2 (second series), hits give low values",0.898
same,normalized growth,"S. cerevisiae deletion strains, locus YMR277W, strain FCP1, hits give low values",0.962
same,normalized growth,"S. cerevisiae deletion strains, locus YNL006W, strain LST8, hits give low values",0.977
same,normalized growth,"S. cerevisiae deletion strains, locus YNL020C, strain ARK1, hits give low values",0.893
same,normalized growth,"S. cerevisiae deletion strains, locus YNL161W, strain CBK1, hits give low values",0.971
same,normalized growth,"S. cerevisiae deletion strains, locus YNL183C, strain NPR1, hits give low values",0.861
same,normalized growth,"S. cerevisiae deletion strains, locus YNL207W, strain RIO2, hits give low values",0.956
same,normalized growth,"S. cerevisiae deletion strains, locus YNL222W, strain SSU72, hits give low values",0.955
same,normalized growth,"S. cerevisiae deletion strains, locus YNL307C, strain MCK1 (second series), hits give low values",0.823
same,normalized growth,"S. cerevisiae deletion strains, locus YOL078W, strain AVO1, hits give low values",0.969
same,normalized growth,"S. cerevisiae deletion strains, locus YOL136C, strain PFK27, hits give low values",0.869
same,normalized growth,"S. cerevisiae deletion strains, locus YOR061W, strain CKA2, hits give low values",0.879
same,normalized growth,"S. cerevisiae deletion strains, locus YOR119C, strain RIO1, hits give low values",1
same,normalized growth,"S. cerevisiae deletion strains, locus YOR231W, strain MKK1, hits give low values",0.827
same,normalized growth,"S. cerevisiae deletion strains, locus YOR329C, strain SCD5, hits give low values",0.964
same,normalized growth,"S. cerevisiae deletion strains, locus YPL031C, strain PHO85, hits give low values",0.917
same,normalized growth,"S. cerevisiae deletion strains, locus YPL153C, strain RAD53, hits give low values",0.917
same,normalized growth,"S. cerevisiae deletion strains, locus YPL204W, strain HRR25, hits give low values",0.882
same,normalized growth,"S. cerevisiae deletion strains, locus YPL209C, strain IPL1, hits give low values",0.967
same,normalized growth,"S. cerevisiae deletion strains, locus YPL256C, strain CLN2, hits give low values",0.784 (active)
same,normalized growth,"S. cerevisiae deletion strains, locus YPR025C, strain CCL1, hits give low values",0.959
same,normalized growth,"S. cerevisiae deletion strains, locus YPR106W, strain ISR1, hits give low values",0.955
same,normalized growth,"S. cerevisiae deletion strains, locus YPR111W, strain DBF20, hits give low values",0.912
same,normalized growth,"S. cerevisiae deletion strains, strain NNK1, hits give low values",0.941
same,normalized growth,"S. cerevisiae deletion strains, strain TSCII, hits give low values",0.96
O=C(Oc1ccc(C(F)(F)F)cc1[N+](=O)[O-])c1c(F)cccc1F,normalized growth,"S. cerevisiae deletion strains, locus YAL013W, strain DEP1, hits give low values",0.185 (active)
same,normalized growth,"S. cerevisiae deletion strains, locus YBR229C, strain ROT2, hits give low values",0.178 (active)
same,normalized growth,[1],0.316 (active)
same,normalized growth,"S. cerevisiae deletion strains, locus YDR150W, strain NUM1, hits give low values",0.25 (active)
same,normalized growth,"S. cerevisiae deletion strains, locus YEL061C, strain CIN8, hits give low values",0.235 (active)
same,normalized growth,"S. cerevisiae deletion strains, locus YGR078C, strain PAC10, hits give low values",0.172 (active)
same,normalized growth,"S. cerevisiae deletion strains, locus YGR229C, strain SMI1, hits give low values",0.927 (active)
same,normalized growth,[2],0.16 (active)
same,normalized growth,"S. cerevisiae deletion strains, locus YHR087W, strain rtc3, hits give low values",0.133 (active)
same,normalized growth,"S. cerevisiae deletion strains, locus YJL187C, strain SWE1, hits give low values",0.141 (active)
same,normalized growth,"S. cerevisiae deletion strains, locus YJR043C, strain POL32, hits give low values",0.424 (active)
same,normalized growth,"S. cerevisiae deletion strains, locus YJR075W, strain HOC1, hits give low values",0.101 (active)
same,normalized growth,"S. cerevisiae deletion strains, locus YKL190W, strain CNB1, hits give low values",0.218 (active)
same,normalized growth,"S. cerevisiae deletion strains, locus YLR039C, strain RIC1, hits give low values",0.286 (active)
same,normalized growth,"S. cerevisiae deletion strains, locus YLR058C, strain SHM2 (second series), hits give low values",0.15 (active)
same,normalized growth,"S. cerevisiae deletion strains, locus YLR085C, strain ARP6, hits give low values",0.122 (active)
same,normalized growth,"S. cerevisiae deletion strains, locus YLR262C, strain YPT6, hits give low values",0.316 (active)
same,normalized growth,"S. cerevisiae deletion strains, locus YML094W, strain GIM5, hits give low values",0.4 (active)
same,normalized growth,"S. cerevisiae deletion strains, locus YMR219W, strain ESC1, hits give low values",0.14 (active)
same,normalized growth,"S. cerevisiae deletion strains, locus YMR263W, strain SAP30, hits give low values",0.169 (active)
same,normalized growth,"S. cerevisiae deletion strains, locus YMR307W, strain GAS1, hits give low values",0.213 (active)
same,normalized growth,"S. cerevisiae deletion strains, locus YNL153C, strain GIM3, hits give low values",0.227 (active)
same,normalized growth,"S. cerevisiae deletion strains, locus YNL298W, strain CLA4 (second series), hits give low values",0.23 (active)
same,normalized growth,"S. cerevisiae deletion strains, locus YNL322C, strain KRE1, hits give low values",0.577 (active)
same,normalized growth,"S. cerevisiae deletion strains, locus YNR030W, strain Alg12, hits give low values",0.559 (active)
same,normalized growth,"S. cerevisiae deletion strains, locus YPL055C, strain LGE1, hits give low values",0.171 (active)
same,normalized growth,"S. cerevisiae deletion strains, locus YPL241C, strain CIN2, hits give low values",0.685 (active)
same,normalized growth,"S. cerevisiae deletion strains, locus YPR135W, strain CTF4, hits give low values",0.269 (active)
same,normalized growth,"S. cerevisiae strains, strain wild type, hits give low values",0.515 (active)
